The target of assay [1] is Rap guanine nucleotide exchange factor 3 (Homo sapiens) (UniProt O95398). The experiment in a line: Confirmatory qHTS for agonist of cAMP-regulated guanine nucleotide exchange factor 3 (EPAC1) (AID 1645881;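 also: EPAC1 catalysed release of BODIPY-GDP from Rap1B seen as fluorescence loss; 100% = effect of cAMP agonist control; nearly all actives have a fitted effect of over 75% in size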). (In general: qHTS replaces the single test concentration by a dilution series.)
In assay [2] the target is Rap guanine nucleotide exchange factor 4 (Homo sapiens) (UniProt Q8WZA2). The experiment in a line: Confirmatory qHTS for agonist of cAMP-regulated guanine nucleotide exchange factor 4 (EPAC2) (AID 1645884).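 Also: nucleotide exchange releases bodipy-GDP from Rap1 and this lowers its fluorescence; % is scaled to controls: 0 for no effect and ±100 for the full control effect; nearly all actives have a fitted effect of over 65% in size.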
Assay [3] has the same target. The experiment in a line: Confirmatory qHTS for antagonist of cAMP-regulated guanine nucleotide exchange factor 4 (EPAC2) (AID 1645885). Also: nearly all actives have a fitted effect of over 25% in size. Also: potency is read from the fitted curve at half-maximal effect. As to activity change, negative = inhibition: % is scaled to controls: 0 for no effect and ±100 for the full control effect.
Assay [4] concerns the target Rap guanine nucleotide exchange factor 3 (Homo sapiens) (UniProt O95398). Nature of the assay: Counterscreen qHTS for antagonist of cAMP-regulated guanine nucleotide exchange factor 3 (EPAC1) (AID 1645888).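 Also: fluorescence loss as bound BODIPY-GDP is released from Rap1B; % of control where 0% means no effect.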 Put shortly:
(§1)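 Measured: fluorescence of BODIPY-GDP bound to Rap1B, which falls as exchange proceeds. Conditions include 50 uM competing GDP, 5 and 30 min reads, and a later cAMP challenge for antagonist detection.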
A general note: Counterscreens check selectivity or assay interference.

Assay [5] shares this target. Nature of the assay: Counterscreen qHTS for agonist of cAMP-regulated guanine nucleotide exchange factor 3 (EPAC1) (AID 1645889). Also: nearly all actives have a fitted effect of over 40% in size. Also: potency is read from the fitted curve at half-maximal effect. As to activation: % of control where 0% means no effect. Put shortly: as §1

Records with an inconclusive call do not appear. Unmarked numbers belong to inactive results. Calls of active or inactive are those of the source. Calls follow the shape of the dose curve; as a rule, active = well fitted curve in the direction sought with a large enough effect; inconclusive = small, poorly fitted or top-dose-only effect, or another doubt; inactive = no such curve, though single readings can be large; an effect the other way counts as inactive or inconclusive.

Sequence of Rap guanine nucleotide exchange factor 4 (Homo sapiens) (Q8WZA2 whole entry, looked up): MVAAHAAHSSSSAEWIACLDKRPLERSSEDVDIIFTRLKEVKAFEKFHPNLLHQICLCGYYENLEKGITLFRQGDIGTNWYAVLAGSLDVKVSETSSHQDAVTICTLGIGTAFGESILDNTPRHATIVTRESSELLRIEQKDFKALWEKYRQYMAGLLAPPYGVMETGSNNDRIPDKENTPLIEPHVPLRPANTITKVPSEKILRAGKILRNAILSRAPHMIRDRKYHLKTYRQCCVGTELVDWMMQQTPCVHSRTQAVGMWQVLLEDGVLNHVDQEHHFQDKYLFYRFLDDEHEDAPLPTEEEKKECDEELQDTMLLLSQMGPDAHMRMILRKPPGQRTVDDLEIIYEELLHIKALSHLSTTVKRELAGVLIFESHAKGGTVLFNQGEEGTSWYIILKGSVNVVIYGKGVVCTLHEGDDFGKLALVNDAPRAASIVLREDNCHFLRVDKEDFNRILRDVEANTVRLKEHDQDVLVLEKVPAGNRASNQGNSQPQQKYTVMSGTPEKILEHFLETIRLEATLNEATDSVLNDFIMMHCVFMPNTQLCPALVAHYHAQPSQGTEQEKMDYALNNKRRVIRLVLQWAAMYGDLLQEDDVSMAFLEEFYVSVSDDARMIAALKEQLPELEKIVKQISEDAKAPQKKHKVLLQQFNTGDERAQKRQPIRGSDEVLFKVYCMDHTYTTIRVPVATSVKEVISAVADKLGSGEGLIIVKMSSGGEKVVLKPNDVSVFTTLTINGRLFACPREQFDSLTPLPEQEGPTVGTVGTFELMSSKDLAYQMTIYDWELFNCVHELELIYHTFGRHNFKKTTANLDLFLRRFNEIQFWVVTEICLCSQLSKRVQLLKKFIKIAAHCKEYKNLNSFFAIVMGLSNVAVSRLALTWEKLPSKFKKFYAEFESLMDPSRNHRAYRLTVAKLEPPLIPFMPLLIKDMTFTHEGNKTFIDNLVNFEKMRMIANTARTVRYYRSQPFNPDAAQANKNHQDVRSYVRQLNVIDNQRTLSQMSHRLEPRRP
Sequence of Rap guanine nucleotide exchange factor 3 (Homo sapiens) (O95398 whole entry, looked up): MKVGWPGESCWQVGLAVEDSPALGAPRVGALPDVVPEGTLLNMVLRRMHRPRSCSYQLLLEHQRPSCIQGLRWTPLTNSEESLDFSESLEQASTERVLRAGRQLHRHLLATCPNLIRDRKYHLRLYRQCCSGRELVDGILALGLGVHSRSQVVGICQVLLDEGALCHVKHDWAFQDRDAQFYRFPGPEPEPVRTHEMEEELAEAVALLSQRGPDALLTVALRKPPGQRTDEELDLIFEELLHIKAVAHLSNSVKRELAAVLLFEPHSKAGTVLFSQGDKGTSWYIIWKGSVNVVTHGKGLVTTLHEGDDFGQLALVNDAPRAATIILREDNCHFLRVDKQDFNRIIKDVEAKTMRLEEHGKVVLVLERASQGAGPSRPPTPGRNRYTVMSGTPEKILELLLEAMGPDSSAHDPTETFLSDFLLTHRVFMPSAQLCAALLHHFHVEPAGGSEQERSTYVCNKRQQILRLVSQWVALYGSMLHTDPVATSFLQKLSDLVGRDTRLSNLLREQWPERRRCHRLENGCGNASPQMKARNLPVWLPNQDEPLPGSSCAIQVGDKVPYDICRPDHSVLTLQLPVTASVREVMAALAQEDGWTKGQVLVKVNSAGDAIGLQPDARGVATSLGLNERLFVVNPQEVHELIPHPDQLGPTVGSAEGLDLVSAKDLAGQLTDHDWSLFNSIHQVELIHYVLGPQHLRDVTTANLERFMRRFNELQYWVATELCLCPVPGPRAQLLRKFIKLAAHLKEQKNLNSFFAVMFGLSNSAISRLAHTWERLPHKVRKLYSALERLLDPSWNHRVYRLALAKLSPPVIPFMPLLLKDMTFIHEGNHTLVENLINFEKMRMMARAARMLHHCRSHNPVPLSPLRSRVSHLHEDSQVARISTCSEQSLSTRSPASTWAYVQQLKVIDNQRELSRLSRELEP

Consider `CCCCN(Cc1ccccc1)C(=O)c1oc(=O)c2ccccc2c1-c1ccc(C)cc1`, for which the Potency entry in assay [1], in assay [2], in assay [3], in assay [4] and in assay [5] was “inactive” in each case.

Consider `N#CCC(=O)Nc1ccc(C(=O)OCC(=O)Nc2ccc3ccccc3c2)cc1`, for which the Potency result in assay [1], in assay [2], in assay [3], in assay [4] and in assay [5] was “inactive” throughout.

Regarding `CCOC(=O)C1=C(N)OC2=C(C(=O)CCC2)C1c1sccc1C` (stereo not given), the Potency result in assay [1] and in assay [3] was “inactive” throughout. For the same molecule, the activation in assay [2] was 4.2% [at 17.1 µM, percent relative to cAMP agonist control]; in assay [5], -1.77% [at 30.8 µM]. The activity change, negative = inhibition in assay [4] was -19.9% [at 30.8 µM].

In the case of `COC(=O)c1c(SC)nc2ccccc2c1OCc1ccc(C)cc1`, the Potency entry in assay [1], in assay [2], in assay [3] and in assay [4] was “inactive” throughout. For the same molecule, in assay [5], the Potency is 17.8 µM (active).

Take `CCN1CCc2c(sc(-n3cccc3)c2C(C)NC(=O)Nc2ccc(C(=O)OC)cc2)C1` (stereo not given): the Potency entry in assay [1], in assay [2], in assay [3], in assay [4] and in assay [5] was “inactive” throughout.

Regarding `Oc1cccc(-c2nc3ncccn3c2Nc2cccc(C(F)(F)F)c2)c1`, the Potency result in assay [1], in assay [2], in assay [3], in assay [4] and in assay [5] was “inactive” throughout.

Take `Cc1ccc(NC(=O)C2(C)CCN2CCc2ccccc2)cc1` (stereo not given): the Potency entry in assay [1] and in assay [3] was “inactive” throughout. For the same molecule, the activation in assay [2] is -1.02% [at 17.1 µM, percent relative to cAMP agonist control]; in assay [5] it was 6.12% [at 30.8 µM]. The activity change, negative = inhibition in assay [4] was 1.14% [at 30.8 µM].

On to `COCCNc1nc(Oc2ccccc2)c2sccc2n1`, for which the Potency entry in assay [1], in assay [2], in assay [3], in assay [4] and in assay [5] was “inactive” in each case.

Consider `COc1ccccc1N(CC(=O)Nc1cc(C)on1)S(=O)(=O)c1ccc(Cl)cc1`, for which the Potency entry in assay [1] and in assay [3] was “inactive” in each case. In addition, the activation is 2.18% [at 17.1 µM, percent relative to cAMP agonist control] in assay [2] and 29.1% [at 30.8 µM] in assay [5]. The activity change, negative = inhibition in assay [4] was -8.9% [at 30.8 µM].

In the case of `C#Cc1ccc([C@@H]2C=C(C(=O)NCc3ccccc3)O[C@H](OCc3ccc(CO)cc3)C2)cc1`, the Potency result in assay [1], in assay [2], in assay [3], in assay [4] and in assay [5] was “inactive” each time.

`COc1ccc(S(=O)(=O)Nc2ccc3cn[nH]c3c2)cc1C`: the Potency entry in assay [1], in assay [2], in assay [4] and in assay [5] was “inactive” each time. Further, the Potency in assay [3] was 67.5 µM (active).

Take `Cc1ccc(/C=N/N2CCN(Cc3cccc4ccccc34)CC2)o1`: the Potency result in assay [1], in assay [2], in assay [3], in assay [4] and in assay [5] was “inactive” throughout.

As for `CCCCNC(=O)COC(=O)c1c2c(nc3ccccc13)CCC2`, the Potency result in assay [1], in assay [2], in assay [3], in assay [4] and in assay [5] was “inactive” throughout.

As to `Oc1c(C(Nc2nccs2)c2ccc(C(F)(F)F)cc2)ccc2cccnc12` (stereo not given), the Potency result in assay [1] and in assay [3] was “inactive” in each case. In addition, the activation in assay [2] is -2.43% [at 17.1 µM, percent relative to cAMP agonist control]; in assay [5] it was 3.72% [at 30.8 µM]. For the same molecule, in assay [4], the activity change, negative = inhibition was -18% [at 30.8 µM].

In the case of `Cc1ccccc1NC(=O)CN1C(=O)N/C(=C\c2ccccc2OCc2ccc(C(=O)O)cc2)C1=O`, the Potency result in assay [1], in assay [2], in assay [4] and in assay [5] was “inactive” each time. Also, the Potency in assay [3] is 53.6 µM (active).

Take `Cc1[nH]c2ccc(C(=O)OC(C)C(=O)N(C)c3ccccc3)cc2c1C` (stereo not given): the Potency entry in assay [1], in assay [2], in assay [3], in assay [4] and in assay [5] was “inactive” in each case.

For the molecule `C=CCc1ccccc1OCc1nc2ccccc2n1CC`, the Potency entry in assay [1], in assay [2], in assay [3], in assay [4] and in assay [5] was “inactive” in each case.

As for `CCC(=O)N(CCC1(c2ccccc2OC)CCOC(C(C)C)C1)Cc1ccco1` (stereo not given), the Potency entry in assay [1] and in assay [3] was “inactive” throughout. The activation was -0.808% [at 17.1 µM, percent relative to cAMP agonist control] in assay [2] and 10.9% [at 30.8 µM] in assay [5]. In addition, in assay [4], the activity change, negative = inhibition was -14.7% [at 30.8 µM].

For `CC[C@@H]1CC=C[C@H]2[C@H]1C(=O)N(Cc1ccccc1)[C@H]2c1ccc(C(F)(F)F)cc1`, the Potency entry in assay [1], in assay [2], in assay [3], in assay [4] and in assay [5] was “inactive” each time.

As to `Cc1ccc(Cl)cc1NS(=O)(=O)c1ccccc1`, the Potency entry in assay [1] and in assay [3] was “inactive” throughout. The activation in assay [2] is 2.77% [at 17.1 µM, percent relative to cAMP agonist control]; in assay [5], 7.24% [at 30.8 µM]. In assay [4], the activity change, negative = inhibition was 0.85% [at 30.8 µM].
